From PubChem BioAssay (NCI)
Compounds without any hit were thinned out: in the full panel of roughly 79,000, 15% have a hit. Values without a mark were called inactive. Activity calls are given as the source filed them. Rule as the data show it: active = growth inhibition above about 70%; inactive = the rest.

What was measured:
[1] = NCI Yeast Anticancer Drug Screen. Data for the rad50 strain (AID 155);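 also: 0% = growth of vehicle-only cultures of the same strain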; conditions: S. cerevisiae rad50 strain growth inhibition, hits give high values
Outline: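 Cells are treated with compound, grown, and their growth is then scored against vehicle-only cultures of the same repair-deficient yeast strain.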

[2] = NCI Yeast Anticancer Drug Screen. Data for the mec2-1 strain (AID 157); conditions: S. cerevisiae mec2-1 strain, hits give high values
Outline: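 Cells of the genetically defined mec2-1 yeast strain are incubated with test compound. Inhibition of growth is calculated against vehicle-treated controls.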

[3] = NCI Yeast Anticancer Drug Screen. Data for the sgs1 mgt1 strain (AID 161);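 also: 0% = growth of cultures given vehicle only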; conditions: S. cerevisiae sgs1 mgt1 strain, hits give high values
Outline: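 Read-out: growth inhibition vs vehicle controls. Cells: mutant yeast strain deficient in DNA damage repair.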

[4] = NCI Yeast Anticancer Drug Screen. Data for the cln2 rad14 strain (AID 165);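 also: 0% = growth equal to vehicle treated cultures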; conditions: S. cerevisiae cln2 rad14 strain, hits give high values
Outline: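 The screen exposed genetically defined yeast (cln2 rad14) to test compounds and scored growth inhibition relative to vehicle-treated controls.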

[5] = NCI Yeast Anticancer Drug Screen. Data for the mlh1 rad18 strain (AID 175); conditions: S. cerevisiae mlh1 rad18 strain growth inhibition, hits give high values
Outline: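 Compound-treated yeast growth, normalised to vehicle controls. Strain bears defined DNA repair mutations.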

[6] = NCI Yeast Anticancer Drug Screen. Data for the bub3 strain (AID 167); conditions: S. cerevisiae bub3 mutant strain, hits give high values
Outline: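 Part of a panel of yeast mutants defective in DNA damage repair or cell cycle regulation. Each strain is grown with compound, and inhibition is calculated relative to solvent-treated cultures.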

[7] = at 5.0 µM (retest, dose inferred, filed as 0.5)
[8] = at 50.0 µM (retest, dose inferred, filed as 5.0)

C1=NC(N(Cc2ccccc2)Cc2ccccc2)N(Cc2ccccc2)N1 (configuration not stated)
growth inhibition [1, 7]: 26% | growth inhibition [1, 8]: 95% (active) | growth inhibition ([1]; at 50.0 µM): 92.4% (active) | growth inhibition [2, 7]: -1% | growth inhibition [2, 8]: 95% (active) | growth inhibition ([2]; at 50.0 µM): 93.6% (active) | growth inhibition [3, 7]: 14% | growth inhibition [3, 8]: 94% (active) | growth inhibition ([3]; at 50.0 µM): 92.1% (active) | growth inhibition [4, 7]: -1% | growth inhibition [4, 8]: 95% (active) | growth inhibition ([4]; at 50.0 µM): 89.8% (active) | growth inhibition [5, 7]: -19% | growth inhibition [5, 8]: 96% (active) | growth inhibition ([5]; at 50.0 µM): 88.8% (active)

CCN(CC)CCC(=O)c1ccc2c3c(n(C)c2c1)CCCC3
growth inhibition [1, 7]: 0% | growth inhibition [1, 8]: 9% | growth inhibition ([1]; at 50.0 µM): 95.8% (active) | growth inhibition [2, 7]: 0% | growth inhibition [2, 8]: 9% | growth inhibition ([2]; at 50.0 µM): 25.2% | growth inhibition [3, 7]: -4% | growth inhibition [3, 8]: 26% | growth inhibition ([3]; at 50.0 µM): 83.8% (active) | growth inhibition [4, 7]: -5% | growth inhibition [4, 8]: 22% | growth inhibition ([4]; at 50.0 µM): 5.85% | growth inhibition [6, 7]: -5% | growth inhibition [6, 8]: 42% | growth inhibition ([6]; at 50.0 µM): 96.3% (active) | growth inhibition [5, 7]: 3% | growth inhibition [5, 8]: 21% | growth inhibition ([5]; at 50.0 µM): 78.7% (active)

O=C(/C=C\c1cccc2ccccc12)c1ccccn1
growth inhibition [1, 7]: 7% | growth inhibition [1, 8]: 97% (active) | growth inhibition ([1]; at 50.0 µM): 98.2% (active) | growth inhibition [2, 7]: 4% | growth inhibition [2, 8]: 97% (active) | growth inhibition ([2]; at 50.0 µM): 93.5% (active) | growth inhibition [3, 7]: 12% | growth inhibition [3, 8]: 99% (active) | growth inhibition ([3]; at 50.0 µM): 98.8% (active) | growth inhibition [4, 7]: 0% | growth inhibition [4, 8]: 97% (active) | growth inhibition ([4]; at 50.0 µM): 87.2% (active) | growth inhibition [5, 7]: 9% | growth inhibition [5, 8]: 99% (active) | growth inhibition ([5]; at 50.0 µM): 99% (active)

O=c1oc(-c2cc([N+](=O)[O-])cc([N+](=O)[O-])c2Cl)nc2ccccc12
growth inhibition [1, 7]: 29% | growth inhibition [1, 8]: 50% | growth inhibition ([1]; at 50.0 µM): 75.3% (active) | growth inhibition [2, 7]: 8% | growth inhibition [2, 8]: 22% | growth inhibition ([2]; at 50.0 µM): 63.5% | growth inhibition [3, 7]: 13% | growth inhibition [3, 8]: 47% | growth inhibition ([3]; at 50.0 µM): 83.7% (active) | growth inhibition [4, 7]: 15% | growth inhibition [4, 8]: 44% | growth inhibition ([4]; at 50.0 µM): 61.5% | growth inhibition [6, 7]: 15% | growth inhibition [6, 8]: 58% | growth inhibition ([6]; at 50.0 µM): 82.5% (active) | growth inhibition [5, 7]: 1% | growth inhibition [5, 8]: 57% | growth inhibition ([5]; at 50.0 µM): 86.8% (active)

Nc1ncnc2c1c(-c1ccccc1)cn2-c1ccc(I)cc1
growth inhibition [1, 7]: 54% | growth inhibition [1, 8]: -2% | growth inhibition ([1]; at 50.0 µM): 33.4% | growth inhibition [2, 7]: 23% | growth inhibition [2, 8]: 0% | growth inhibition ([2]; at 50.0 µM): 75.2% (active) | growth inhibition [3, 7]: 65% | growth inhibition [3, 8]: -3% | growth inhibition ([3]; at 50.0 µM): 41.1% | growth inhibition [4, 7]: 24% | growth inhibition [4, 8]: -2% | growth inhibition ([4]; at 50.0 µM): 94.2% (active) | growth inhibition [6, 7]: 32% | growth inhibition [6, 8]: 0% | growth inhibition ([6]; at 50.0 µM): 97.3% (active) | growth inhibition [5, 7]: 26% | growth inhibition [5, 8]: -2% | growth inhibition ([5]; at 50.0 µM): 47.9%

O=C1/C(=C/c2cccc(O)c2)SC(=S)N1/C=C\c1nc2ccccc2[nH]c1=O
growth inhibition [1, 7]: 8% | growth inhibition [1, 8]: 2% | growth inhibition ([1]; at 50.0 µM): 9.55% | growth inhibition [2, 7]: -8% | growth inhibition [2, 8]: -13% | growth inhibition ([2]; at 50.0 µM): 5.1% | growth inhibition [3, 7]: -4% | growth inhibition [3, 8]: 1% | growth inhibition ([3]; at 50.0 µM): 3.6% | growth inhibition [4, 7]: 17% | growth inhibition [4, 8]: -32% | growth inhibition ([4]; at 50.0 µM): 33.2% | growth inhibition [6, 7]: 11% | growth inhibition [6, 8]: -5% | growth inhibition ([6]; at 50.0 µM): -3.85% | growth inhibition [5, 7]: -2% | growth inhibition [5, 8]: -7% | growth inhibition ([5]; at 50.0 µM): -0.25%

CC1(C)CC(=N/O)/C(=N/O)C(=N\NC(N)=S)/C1
growth inhibition [2, 7]: -2% | growth inhibition [2, 8]: 35% | growth inhibition ([2]; at 50.0 µM): 49.1% | growth inhibition [3, 7]: 1% | growth inhibition [3, 8]: 63% | growth inhibition ([3]; at 50.0 µM): 76.9% (active) | growth inhibition [4, 7]: -12% | growth inhibition [4, 8]: 28% | growth inhibition ([4]; at 50.0 µM): 30.2% | growth inhibition [6, 7]: -1% | growth inhibition [6, 8]: 47% | growth inhibition ([6]; at 50.0 µM): 64.9% | growth inhibition [5, 7]: -3% | growth inhibition [5, 8]: 62% | growth inhibition ([5]; at 50.0 µM): 73.5% (active)

Nc1nc2ccccc2cc1C(=O)O
growth inhibition [1, 7]: -162% | growth inhibition [1, 8]: -150% | growth inhibition ([1]; at 50.0 µM): -2.25% | growth inhibition [3, 7]: -61% | growth inhibition [3, 8]: -55% | growth inhibition ([3]; at 50.0 µM): -7.95% | growth inhibition [4, 7]: -54% | growth inhibition [4, 8]: -48% | growth inhibition ([4]; at 50.0 µM): 63.5% | growth inhibition [6, 7]: -69% | growth inhibition [6, 8]: -70% | growth inhibition ([6]; at 50.0 µM): 12.5% | growth inhibition [5, 7]: -140% | growth inhibition [5, 8]: -107% | growth inhibition ([5]; at 50.0 µM): 3.9%

OC(OC/C(I)=C(/I)COC(O)C(Cl)(Cl)Cl)C(Cl)(Cl)Cl (configuration not stated)
growth inhibition [1, 7]: 28% | growth inhibition [1, 8]: 96% (active) | growth inhibition ([1]; at 50.0 µM): 97.2% (active) | growth inhibition [3, 7]: -2% | growth inhibition [3, 8]: 86% (active) | growth inhibition ([3]; at 50.0 µM): 94.8% (active) | growth inhibition [4, 7]: -10% | growth inhibition [4, 8]: 70% (active) | growth inhibition ([4]; at 50.0 µM): 76.7% (active) | growth inhibition [6, 7]: 1% | growth inhibition [6, 8]: 94% (active) | growth inhibition ([6]; at 50.0 µM): 93.1% (active) | growth inhibition [5, 7]: 13% | growth inhibition [5, 8]: 95% (active) | growth inhibition ([5]; at 50.0 µM): 97.1% (active)

COc1ccc(-c2c(-c3ccccc3)c(C)nc3[nH]c(=S)[nH]c(=S)c23)cc1OC
growth inhibition [1, 7]: -4% | growth inhibition [1, 8]: 69% | growth inhibition ([1]; at 50.0 µM): 92.2% (active) | growth inhibition [3, 7]: 7% | growth inhibition [3, 8]: 89% (active) | growth inhibition ([3]; at 50.0 µM): 94.4% (active) | growth inhibition [4, 7]: 7% | growth inhibition [4, 8]: 81% (active) | growth inhibition ([4]; at 50.0 µM): 93.2% (active) | growth inhibition [6, 7]: 0% | growth inhibition [6, 8]: 91% (active) | growth inhibition ([6]; at 50.0 µM): 69.8% | growth inhibition [5, 7]: -30% | growth inhibition [5, 8]: 79% (active) | growth inhibition ([5]; at 50.0 µM): 94.9% (active)
